Potency and outcome data for 9 molecules are collected here from PubChem BioAssay (Tox21).

Structures are written as SMILES. Where “and” joins values, the source holds several entries; their conditions need not be identical. Equal entries are not always repeated. Results filed as inconclusive are left out. Calls of active or inactive are those of the source. Unless noted, calls follow the shape of the dose curve; as a rule, active = well fitted curve in the direction sought with a large enough effect in the repeat runs; inconclusive = weak or mixed curves; inactive = no such curve, though single readings can be large; an effect the other way counts as inactive or inconclusive.

Assay [1] in a line: qHTS assay to identify small molecule antagonists of the glucocorticoid receptor (GR) signaling pathway - cell viability counter screen (AID 720693). Also: nearly all actives have a fitted effect of over 55% in size.
The nature of assay [2]: qHTS assay for identifying genotoxic compounds that show differential cytotoxicity against isogenic chicken DT40 cell lines with known DNA damage response pathways - wild type cell line (AID 743012). Also: nearly all actives have a fitted effect of over 60% in size. Also: potency is read from the fitted curve at half-maximal effect. Put shortly: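 300 wt DT40 cells/well; cpd (DMSO) pintool-transferred after ~0.5 h at 37 C/5% CO2; 40 h incubation; CellTiter-Glo added, 30 min RT; luminescence read.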
Assay [3] in a line: qHTS assay for identifying genotoxic compounds that show differential cytotoxicity against isogenic chicken DT40 cell lines with known DNA damage response pathways - Rev3 mutant cell line (AID 743014). Also: nearly all actives have a fitted effect of over 55% in size. Also: potency is read from the fitted curve at half-maximal effect.
Assay [4] is described as follows: qHTS assay for identifying genotoxic compounds that show differential cytotoxicity against isogenic chicken DT40 cell lines with known DNA damage response pathways - Rad54/Ku70 mutant cell line (AID 743015). Also: nearly all actives have a fitted effect of over 60% in size. Also: potency is read from the fitted curve at half-maximal effect.
A short description of assay [5]: qHTS assay to identify small molecule antagonists of the androgen receptor (AR) signaling pathway - cell viability counter screen (AID 743033; also: nearly all actives have a fitted effect of over 45% in size).
Assay [6] can be described thus: qHTS assay to identify small molecule antagonists of the androgen receptor (AR) signaling pathway using the MDA cell line - cell viability counter screen (AID 743041; also: nearly all actives have a fitted effect of over 45% in size; also: potency is read from the fitted curve at half-maximal effect). Put shortly:
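Viability read by CellTiter-Fluor fluorescence in the same wells as the antagonist screen, added after 15.5 h of a 16 h, 37C exposure. Human breast carcinoma MDA-kb2 AR-luc cells, compounds co-dosed with agonist R1881.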

The nature of assay [7]: qHTS assay to identify small molecule antagonists of the thyroid receptor (TR) signaling pathway - cell viability counter screen (AID 743064). Also: nearly all actives have a fitted effect of over 50% in size. Also: potency is read from the fitted curve at half-maximal effect. Put shortly: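 Plate GH3.TRE-Luc cells; incubate 4 h at 37 °C; add compound, then T3 to 1 nM final; incubate 23.5 h; add CellTiter-Fluor; incubate 30 min at 37 °C, 5% CO2; read fluorescence.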
The nature of assay [8]: qHTS assay to identify small molecule antagonists of the thyroid receptor (TR) signaling pathway (AID 743065). Also: nearly all actives have a fitted effect of over 55% in size. Also: potency is read from the fitted curve at half-maximal effect. Put shortly: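 Antagonism measured as loss of luciferase signal in GH3 cells stably carrying a TRE-luciferase reporter, co-treated with compound and T3 (1 nM final) for 23.5 h at 37 C. Viability was read in the same well by CellTiter-Fluor.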
Assay [9] deals with thyroid hormone receptor (rat, GH3 cells). The assay can be described thus: qHTS assay to identify small molecule agonists of the thyroid receptor (TR) signaling pathway (AID 743066; calls by dose curve).
Assay [10] can be described thus: qHTS assay to identify small molecule antagonists of the estrogen receptor alpha (ER-alpha) signaling pathway - cell viability counter screen (AID 743074; calls by dose curve;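 also: HEK293 cells carrying ER-alpha-UAS-bla reporter stimulated with 17beta-estradiol; nearly all actives have a fitted effect of over 45% in size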).
A short description of assay [11]: qHTS assay to identify small molecule antagonists of the estrogen receptor alpha (ER-alpha) signaling pathway using the BG1 cell line - cell viability counter screen (AID 743081).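 Also: compound given together with 17beta-estradiol as the ER stimulus; nearly all actives have a fitted effect of over 45% in size.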 Also: potency is read from the fitted curve at half-maximal effect.
For assay [12], the target named is Estrogen receptor (Homo sapiens) (UniProt P03372). The experiment in a line: qHTS assay to identify small molecule agonists of the estrogen receptor alpha (ER-alpha) signaling pathway using the BG1 cell line (AID 743079). Also: nearly all actives have a fitted effect of over 20% in size.
Estrogen receptor (Homo sapiens), sequence (P03372 whole entry, looked up): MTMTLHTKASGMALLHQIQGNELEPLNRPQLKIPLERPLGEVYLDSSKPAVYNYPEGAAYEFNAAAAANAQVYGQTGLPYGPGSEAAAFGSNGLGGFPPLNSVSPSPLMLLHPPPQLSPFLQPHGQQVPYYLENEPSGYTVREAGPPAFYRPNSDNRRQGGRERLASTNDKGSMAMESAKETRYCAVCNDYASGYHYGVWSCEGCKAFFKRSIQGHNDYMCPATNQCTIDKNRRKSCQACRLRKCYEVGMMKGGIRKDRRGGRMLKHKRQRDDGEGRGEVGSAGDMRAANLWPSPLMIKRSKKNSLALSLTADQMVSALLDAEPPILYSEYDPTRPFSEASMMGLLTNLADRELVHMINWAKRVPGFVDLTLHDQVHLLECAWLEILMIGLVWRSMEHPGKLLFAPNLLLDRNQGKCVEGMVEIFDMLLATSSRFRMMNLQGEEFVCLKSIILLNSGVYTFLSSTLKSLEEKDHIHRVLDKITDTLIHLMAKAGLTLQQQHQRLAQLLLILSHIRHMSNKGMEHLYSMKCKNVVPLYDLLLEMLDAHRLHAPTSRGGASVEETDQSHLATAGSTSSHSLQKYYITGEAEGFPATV
A short description of assay [13]: qHTS assay to identify small molecule antagonists of the estrogen receptor alpha (ER-alpha) signaling pathway using the BG1 cell line (AID 743080; calls by dose curve;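 also: BG1 cells stimulated with 17beta-estradiol alongside compound; series mostly up to about 70 µM; nearly all actives have a fitted effect of over 25% in size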). Put shortly:
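Quantitative HTS on the Tox21 10K library: BG1 cells with endogenous ER-alpha and ERE-luciferase reporter, 17beta-estradiol stimulation, 21.5 h compound exposure, luminescence endpoint with parallel fluorescence cytotoxicity counter-read.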

The next assay deals with Aromatase (Homo sapiens) (UniProt P11511). The assay can be described thus: qHTS assay to identify aromatase inhibitors (AID 743083). Also: series mostly up to about 70 µM; nearly all actives have a fitted effect of over 55% in size.
Aromatase (Homo sapiens), sequence (P11511 whole entry, looked up): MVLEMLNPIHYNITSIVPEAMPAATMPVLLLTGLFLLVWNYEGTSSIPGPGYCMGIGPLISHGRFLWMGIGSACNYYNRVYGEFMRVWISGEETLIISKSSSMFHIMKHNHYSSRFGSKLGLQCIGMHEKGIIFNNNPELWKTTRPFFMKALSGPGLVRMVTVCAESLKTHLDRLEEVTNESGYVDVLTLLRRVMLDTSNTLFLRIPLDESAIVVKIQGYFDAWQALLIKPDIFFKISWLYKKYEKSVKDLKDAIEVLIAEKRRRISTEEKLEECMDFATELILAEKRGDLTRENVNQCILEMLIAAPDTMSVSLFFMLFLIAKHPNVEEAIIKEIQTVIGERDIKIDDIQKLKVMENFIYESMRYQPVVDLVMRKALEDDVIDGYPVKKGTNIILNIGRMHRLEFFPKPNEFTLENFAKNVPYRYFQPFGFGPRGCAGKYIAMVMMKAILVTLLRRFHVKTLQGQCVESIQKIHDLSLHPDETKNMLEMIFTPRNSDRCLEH
The target of assay [14] is Estrogen receptor (Homo sapiens) (UniProt P03372). The experiment in a line: qHTS assay to identify small molecule agonists of the estrogen receptor alpha (ER-alpha) signaling pathway (AID 743075; calls by dose curve;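 also: HEK293 GripTite cells with ER-alpha and UAS-driven beta-lactamase reporter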).
For assay [15] the target is unchanged. The assay can be described thus: qHTS assay to identify small molecule antagonists of the estrogen receptor alpha (ER-alpha) signaling pathway (AID 743069; active = well fitted curve in the direction sought with a large enough effect in the signal ratio in the repeat runs, not every such curve was filed as active; the % refers to the signal ratio). Put shortly:
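Antagonist mode: compounds in DMSO were co-added with 17beta-estradiol to ER-alpha-bla HEK293 cells (2% charcoal-stripped serum) and left 18 h at 37C. Reporter inhibition was measured as FRET fluorescence after 2 h LiveBLAzer substrate at room temperature.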

Assay [16] concerns the target Androgen receptor (Homo sapiens) (UniProt P10275). The assay can be described thus: qHTS assay to identify small molecule agonists of the androgen receptor (AR) signaling pathway (AID 743036; active = well fitted activation curve with a large enough effect in the signal ratio in the repeat runs, with a control signal flat, not every such curve was filed as active; the % refers to the signal ratio). Put shortly:
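Reporter line: GeneBLAzer AR-UAS-bla-GripTite (HEK293). Steps: plate cells, 4 h rest, add compounds, 16 h at 37C, add LiveBLAzer B/G substrate, 2 h at RT, read fluorescence.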

For assay [17] the target is unchanged. The assay can be described thus: qHTS assay to identify small molecule agonists of the androgen receptor (AR) signaling pathway using the MDA cell line (AID 743040; also: nearly all actives have a fitted effect of over 20% in size; also: potency is read from the fitted curve at half-maximal effect). Put shortly: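 Luciferase agonist assay: 16 h compound exposure at 37C without CO2 in MDA-kb2 AR-luc cells, whose MMTV promoter responds to both AR and GR. Luminescence measured after 30 min room-temperature incubation with ONE-Glo.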

For assay [18] the target is unchanged. The experiment in a line: qHTS assay to identify small molecule antagonists of the androgen receptor (AR) signaling pathway using the MDA cell line (AID 743042; also: nearly all actives have a fitted effect of over 55% in size). Put shortly:
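Antagonist mode: compounds plus R1881 agonist added to MDA-kb2 AR-luc cells, incubated 16 h at 37C. Luciferase reporter luminescence quantified, with multiplexed CellTiter-Fluor readout for cell viability.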

For assay [19] the target is unchanged. The assay can be described thus: qHTS assay to identify small molecule antagonists of the androgen receptor (AR) signaling pathway (AID 743035; active = well fitted inhibition curve with a large enough effect in the signal ratio in the repeat runs, not every such curve was filed as active; the % refers to the signal ratio). Put shortly: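 In this cell-based reporter screen, compounds were tested in concentration series against R1881-activated HEK293 cells expressing beta-lactamase under UAS control; after 16 h at 37C, FRET substrate was added and fluorescence read 2 h later.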

Androgen receptor (Homo sapiens), sequence (P10275 whole entry, looked up): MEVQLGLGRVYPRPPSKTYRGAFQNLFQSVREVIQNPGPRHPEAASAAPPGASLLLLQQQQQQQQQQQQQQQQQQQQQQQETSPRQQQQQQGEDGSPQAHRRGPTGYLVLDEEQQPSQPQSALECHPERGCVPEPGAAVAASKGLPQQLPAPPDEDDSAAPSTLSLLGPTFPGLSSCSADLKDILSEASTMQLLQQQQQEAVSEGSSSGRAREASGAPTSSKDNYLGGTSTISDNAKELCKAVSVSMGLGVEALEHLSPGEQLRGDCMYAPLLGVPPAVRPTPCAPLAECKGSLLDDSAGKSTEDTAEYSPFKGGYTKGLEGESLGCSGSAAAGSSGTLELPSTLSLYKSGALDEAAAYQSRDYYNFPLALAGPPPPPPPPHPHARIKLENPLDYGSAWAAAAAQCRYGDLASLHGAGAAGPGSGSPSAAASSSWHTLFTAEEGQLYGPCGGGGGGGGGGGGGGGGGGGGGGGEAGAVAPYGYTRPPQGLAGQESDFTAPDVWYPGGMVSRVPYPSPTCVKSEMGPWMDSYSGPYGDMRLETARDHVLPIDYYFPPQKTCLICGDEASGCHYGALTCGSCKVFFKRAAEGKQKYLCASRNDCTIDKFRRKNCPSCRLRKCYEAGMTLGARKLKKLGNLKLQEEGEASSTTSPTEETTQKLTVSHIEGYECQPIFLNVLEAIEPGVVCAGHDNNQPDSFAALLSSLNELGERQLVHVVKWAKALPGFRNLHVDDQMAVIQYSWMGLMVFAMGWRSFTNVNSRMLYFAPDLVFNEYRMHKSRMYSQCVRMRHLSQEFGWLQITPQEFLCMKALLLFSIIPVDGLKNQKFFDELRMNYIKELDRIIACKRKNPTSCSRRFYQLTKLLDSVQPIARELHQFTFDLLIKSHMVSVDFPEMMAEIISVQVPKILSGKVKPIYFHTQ

As for `c1ccc(CN2CCNCC2)cc1`, the Potency entry in assay [1], in assay [2], in assay [3], in assay [4], in [5] and in [6] was “inactive” throughout. Also, the Potency result in [7], in [8], in assay [9], in assay [10] and in assay [11] was “inactive” each time.

Turning to `O=C(NC(=O)c1c(F)cccc1F)Nc1ccc(OC(F)(F)C(F)OC(F)(F)F)c(Cl)c1` (configuration not stated), the Potency result in [1], in assay [5], in [6], in assay [7], in [8] and in assay [9] was “inactive” throughout. Further, the Potency entry (in assay [10]; in assay [12]; in [13]; in assay [11]; in the assay with Aromatase (Homo sapiens)) was “inactive” in each case. Moreover, the Potency was 6.68 µM (active) in assay [2], 4.22 µM (active) in assay [3] and 1.06 µM (active) in assay [4].

`O=[N+]([O-])c1cc(C(F)(F)F)cc([N+](=O)[O-])c1Cl`: the Potency result in assay [1], in [2], in assay [3], in assay [4], in assay [5] and in assay [8] was “inactive” in each case. Also, the Potency entry (in [9]; in assay [10]; in assay [14]; in [13]; with Aromatase (Homo sapiens)) was “inactive” each time. For the same molecule, the Potency in assay [6] is 43.5 µM (active); in [7] it was 61.4 µM (active).

Consider `O=[N+]([O-])c1ccc(F)c([N+](=O)[O-])c1`, for which the Potency result in assay [1], in [2], in assay [3], in [4], in assay [5] and in assay [7] was “inactive” each time. Also, the Potency entry (in assay [9]; in [10]; in assay [14]; with Aromatase (Homo sapiens)) was “inactive” in each case. The Potency in assay [6] is 55 µM (active); in assay [8], 61.7 µM (active); in assay [11] it was 18.8 µM (active) and 49 µM (active).

For `C=CC(=O)OCC(C)O` (configuration not stated), the Potency entry in assay [1], in [2], in assay [3], in [4], in assay [5] and in assay [6] was “inactive” throughout. Besides, the Potency entry in assay [7], in assay [8], in assay [9], in [15], in assay [12] and in assay [13] was “inactive” each time. The Potency entry in [11] is “inactive”.

In the case of `CCCCCCCCOC(=O)c1ccc(C(=O)OCCCCCCCC)c(C(=O)OCCCCCCCC)c1`, the Potency result in assay [1], in assay [2], in assay [3], in assay [4], in assay [5] and in assay [6] was “inactive” each time. Also, the Potency result (in assay [7]; in assay [8]; in assay [9]; in assay [10]; in [11]; in the assay with Aromatase (Homo sapiens)) was “inactive” in each case.

On to `C=CC(=O)OCC(C)C`, for which the Potency result in assay [1], in assay [2], in assay [3], in [4], in [5] and in [6] was “inactive” throughout. Besides, the Potency result in assay [7], in [8], in assay [9], in assay [15], in assay [10] and in assay [14] was “inactive” each time. In addition, the Potency result (in assay [12]; in assay [13]; in assay [11]; with Aromatase (Homo sapiens)) was “inactive” each time.

`O=[N+]([O-])C(Br)(CO)CO`: the Potency result in assay [1], in assay [5], in assay [17], in assay [6], in [18] and in assay [9] was “inactive” each time. For the same molecule, the Potency entry in assay [15], in assay [10], in assay [14], in [12], in assay [13] and in assay [11] was “inactive” throughout. Also, in the assay with Aromatase (Homo sapiens), the Potency entry was “inactive”. In addition, the Potency in assay [2] is 8.41 µM (active) and 6.11 µM (active); in [3], 18.8 µM (active) and 7.7 µM (active); in [4] it was 26.6 µM (active) and 12.2 µM (active); in assay [7], 23.7 µM (active) and 21.7 µM (active); in [8], 23.7 µM (active) and 24.3 µM (active). Also, the call in assay [16] was inactive.

As to `BrCC(Br)C1CCC(Br)C(Br)C1` (configuration not stated), the Potency result in [1], in assay [2], in [3], in [4], in assay [5] and in [19] was “inactive” in each case. Also, the Potency result (in assay [6]; in assay [18]; in assay [9]; in assay [10]; in assay [11]; with Aromatase (Homo sapiens)) was “inactive” in each case. For the same molecule, in assay [16], the result was inactive. For the same molecule, the results for the Potency in [17], in [7] and in assay [8] were 1.36 µM (active), 68.2 µM (active) and 48.3 µM (active), respectively.
